Where “and” joins values, the source holds several entries; their conditions need not be identical. Identical values can stand only once. Records with an inconclusive call do not appear. Calls of active or inactive are those of the source.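 The calls were made as follows, unless noted: active = normalized viability below 100% at a tested concentration; inactive = the rest.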
Assays:
[1] = polyglutamine-triggered caspase-3 activation inhibitors, cell-based (AID 1583); conditions: polyglutamine-induced caspase-3 activation, cell assay; stronger effect = higher value;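 tested at 10 µM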
[2] = liver-stage malaria parasite growth inhibition, primary screen, cell-based, HepG2, luciferase luminescence, HepG2 viability (AID 624349; in the data active = parasite load remaining mostly below about 12%, no sharp cut-off; inactive = mostly above about 10%;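 also: 100% = mean of DMSO negative control wells on the same plate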); conditions: P. berghei liver stage in HepG2, luciferase luminescence, concentration not given here; parasite load remaining: stronger effect = lower value; viability: measured here: HepG2 viability without parasites
[3] = differential killing of epithelial or mesenchymal cells, primary screen, imaging, PC-3E GFP, TEM4-18 mCherry, co-culture (AID 1345086;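 active = compounds killing one labelled cell type while sparing the other, by normalised counts and ratio limits, not self-fluorescent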;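 as to all read-outs here: cells exposed to compound for 72 h before imaging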;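 as to red/green cell ratio (normalised): normalised mesenchymal count divided by normalised epithelial count so high means epithelial killing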); conditions: imaging cell counts, at 1 µM; for red/green cell ratio (normalised): actives lie on both sides, counts scaled to control wells, 1 = unselective
[4] = test system: Aerobactin synthetase IucA (Klebsiella pneumoniae); assay: IucA aerobactin synthetase inhibitors, biochemical, Tocris library, absorbance (AID 1345561; call rule not given here;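 also: 100% = enzyme without compound and 0% = no enzyme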); conditions: purified IucA enzyme assay, absorbance (OD) read-out; stronger effect = lower value;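 tested at 8 µM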
[5] = growth inhibition of DIPG glioma cells, dose response, cell-based, SU-DIPG-XVII, MIPE5.0, CellTiter-Glo, qHTS (AID 1347060; cut-off not given, nearly all actives have AC50 up to about 26 µM;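 also: cells exposed to compound for 48 hours before viability readout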); conditions: SU-DIPG-XVII viability, CellTiter-Glo ATP luminescence
[6] = growth inhibition of DIPG glioma cells, dose response, cell-based, SU-DIPG-XIII, MIPE4.0, CellTiter-Glo, qHTS (AID 1347061; cut-off not given, nearly all actives have AC50 up to about 37 µM;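 also: cells exposed to compound for 48 hours before readout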); conditions: SU-DIPG-XIII viability, CellTiter-Glo ATP luminescence
[7] = growth inhibition of DIPG glioma cells, dose response, cell-based, JHH-DIPG-1, MIPE4.0, CellTiter-Glo, qHTS (AID 1347062; cut-off not given, nearly all actives have AC50 up to about 27 µM;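 also: cells exposed to compound for two days before readout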); conditions: JHH-DIPG-1 viability, CellTiter-Glo ATP luminescence
[8] = growth inhibition of DIPG glioma cells, dose response, cell-based, SU-DIPG-XIII, MIPE5.0, CellTiter-Glo, qHTS (AID 1347064; cut-off not given, nearly all actives have AC50 up to about 23 µM;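 also: cells exposed to compound for 48 hours before the viability read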); conditions: SU-DIPG-XIII viability, CellTiter-Glo ATP luminescence
[9] = SU-DIPG-VI glioma cell viability, MIPE4.0 library, CellTiter-Glo luminescence, qHTS (AID 1347066; cut-off not given, nearly all actives have AC50 up to about 30 µM;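 also: cells exposed to compound for 48 hours before readout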); conditions: CellTiter-Glo ATP luminescence
[10] = JHH-DIPG-1 glioma cell viability, MIPE5.0 library, CellTiter-Glo luminescence, qHTS (AID 1347067; cut-off not given, nearly all actives have AC50 up to about 26 µM;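 also: cells exposed to compound for 48 hours before readout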); conditions: JHH-DIPG-1 glioma viability, CellTiter-Glo ATP luminescence
[11] = SU-DIPG-XXV glioma cell viability, MIPE5.0 library, qHTS (AID 1347068; cut-off not given, nearly all actives have IC50 up to about 30 µM;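 also: cells exposed to compound for 48 hours before viability readout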)
[12] = sensitizers of A549 cells to miR-34 induction, primary screen, imaging, A549 dox-inducible miR-34, nuclei and caspase counts (AID 1347080;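 active = compounds whose cell count with miR-34 switched on is under 0.7 times the count with it off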); conditions: A549 miR-34 inducible, Hoechst nuclei count, 48 h
[13] = modifiers of HSF1 nuclear foci, imaging, Selleck Cancer Library (AID 1347162; in the data active = plate-normalised HSF1 focus index below about 0.46); conditions: human cells, at 10 µM; SSMD: measured here: HSF1 foci SSMD mean; cell count: measured here: cell number; plate-normalised HSF1 focus index: stronger effect = lower value
[14] = survival rescue of mitochondrial mutant cells in low glucose, primary screen, MELAS cybrids, Rieske KO mouse fibroblasts, CellTiter-Glo (AID 1508586;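 active = mean z-score across replicates of 1.96 or higher in either the MELAS or the Rieske mutant cell line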;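 also: z relative to plate mean and SD of compound and empty wells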)
[15] = ovarian cancer cell viability with rucaparib, profiling panel, oncology-focused library, rucaparib conditional (AID 1508598); conditions: patient-derived ovarian cancer cells, CellTiter-Glo viability, 144 h, stronger effect = lower value
[16] = viability rescue of complex I mutant cybrids, primary screen, cell-based, galactose medium, ATP luminescence (AID 1645843;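 active = z-score of at least 1.8 in each of two replicates, scored against plate mean and spread of sample wells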;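 also: positive z means more ATP and so rescue of galactose-driven cybrid death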); conditions: complex I mutant cybrid cells, 72 h, stronger effect = higher value
[17] = measured here: epithelial PC-3E GFP cell survival
[18] = measured here: mesenchymal TEM4-18 mCherry cell survival

CC1(C)C2CC[C@]3(C)C(C(=O)C=C4[C@@H]5C[C@@](C)(C(=O)O)CC[C@]5(C)CC[C@]43C)[C@@]2(C)CC[C@@H]1O (some centres not stated)
inhibition [1]: 22.2% | parasite load remaining [2]: 94.2% (inactive) | viability [2]: 71% | red/green cell ratio (normalised) [3]: 0.98 (inactive) | normalised cell number [3, 17]: 0.92 | normalised cell number [3, 18]: 0.89

CC(CCC(=O)O)[C@H]1CCC2C3CC[C@@H]4C[C@H](O)CC[C@]4(C)C3CC[C@@]21C (some centres not stated)
parasite load remaining [2]: 32.1% (inactive) | viability [2]: 67.3% | red/green cell ratio (normalised) [3]: 0.99 (inactive) | normalised cell number [3, 17]: 0.91 | normalised cell number [3, 18]: 0.89

CC(C)CC(NC(=O)CCN)C(=O)O (configuration not stated)
inhibition [1]: 1.74% | red/green cell ratio (normalised) [3]: 1.07 (inactive) | normalised cell number [3, 17]: 1.22 | normalised cell number [3, 18]: 1.31

C=C(C)[C@H]1CC=C(C(=O)O)CC1
inhibition [1]: 10.7% | parasite load remaining [2]: 101% (inactive) | viability [2]: 69.4% | red/green cell ratio (normalised) [3]: 0.84 (inactive) | normalised cell number [3, 17]: 1.08 | normalised cell number [3, 18]: 0.92

NC(COCc1ccccc1)C(=O)O (configuration not stated)
inhibition [1]: 2.09% | red/green cell ratio (normalised) [3]: 0.87 (inactive) | normalised cell number [3, 17]: 1.19 | normalised cell number [3, 18]: 1.04

CCCCC(=O)O[C@]1(C(=O)CO)[C@@H](C)CC2C3CCC4=CC(=O)C=C[C@]4(C)[C@@]3(F)C(O)C[C@@]21C (some centres not stated)
parasite load remaining [2]: 94.9% (inactive) | viability [2]: 71% | red/green cell ratio (normalised) [3]: 1.42 (inactive) | normalised cell number [3, 17]: 0.8 | normalised cell number [3, 18]: 1.14

NC(Cc1ccc(F)cc1)C(=O)O (configuration not stated)
inhibition [1]: 10.4% | red/green cell ratio (normalised) [3]: 0.96 (inactive) | normalised cell number [3, 17]: 0.88 | normalised cell number [3, 18]: 0.84

NC[C@H]1O[C@H](O[C@H]2C(O[C@@H]3O[C@H](CO)[C@@H](O)[C@H]3O)[C@@H](O)[C@H](N)C[C@@H]2N)[C@H](N)[C@@H](O)[C@@H]1O (some centres not stated)
inhibition [1]: -18.6% | parasite load remaining [2]: 166% (inactive) | viability [2]: 89% | red/green cell ratio (normalised) [3]: 0.87 (inactive) | normalised cell number [3, 17]: 1.26 | normalised cell number [3, 18]: 1.1

CC[C@H](C)C(=O)O[C@H]1CCC=C2C=C[C@H](C)C(CCC3C[C@@H](O)CC(=O)O3)[C@H]21 (some centres not stated)
inhibition [1]: -3.44% | red/green cell ratio (normalised) [3]: 0.93 (inactive) | normalised cell number [3, 17]: 0.95 | normalised cell number [3, 18]: 0.89

CC(=O)OCC(=O)[C@@]1(O)[C@H](C)CC2C3CCC4=CC(=O)C=C[C@]4(C)[C@@]3(F)[C@@H](O)C[C@@]21C (some centres not stated)
inhibition [1]: 52.6% | parasite load remaining [2]: 140% (inactive) | viability [2]: 73.1% | red/green cell ratio (normalised) [3]: 1.26 (inactive) | normalised cell number [3, 17]: 1.37 | normalised cell number [3, 18]: 1.74

COc1ccc([C@@H]2CC(=O)c3c(O)cc(O[C@@H]4O[C@H](CO[C@H]5O[C@@H](C)[C@H](O)[C@@H](O)[C@H]5O)[C@@H](O)[C@H](O)[C@H]4O)cc3O2)cc1O
inhibition [1]: 12.3% | red/green cell ratio (normalised) [3]: 0.82 (inactive) | normalised cell number [3, 17]: 0.99 | normalised cell number [3, 18]: 0.81

NC(=O)Nc1sc(-c2ccc(F)cc2)cc1C(N)=O
parasite load remaining [2]: 72.5% (inactive) | viability [2]: 79.5% | remaining activity [4]: 122% (inactive) | AC50 [5]: 9.34 µM (active) | AC50 [6]: 11.8 µM (active) | AC50 [7]: 4.69 µM (active) | AC50 [8]: 20.9 µM (active) | AC50 [9]: 16.6 µM (active) | AC50 [10]: 5.9 µM (active) | IC50 [11]: 14.8 µM (active) | fold change ([12]; stronger effect = lower value, cell number ratio, induced over uninduced): 0.943 (inactive) and 1.1 (inactive) | fold change ([12]; measured here: relative caspase fold change +Dox/-Dox): 0.476 and 0.704 | cell count ([12]; measured here: total cells with miR-34 induction, stronger effect = lower value): 1490 and 2380 | cell count ([12]; measured here: total cells without miR-34 induction): 1580 and 2160 | SSMD [13]: -1.15 | cell count [13]: 6750 | plate-normalised HSF1 focus index [13]: 0.95 (inactive) | z-score ([14]; MELAS cybrid survival, CellTiter-Glo 48 h, stronger effect = higher value): 0.0212 (inactive) | z-score ([14]; Rieske KO mouse fibroblast survival, CellTiter-Glo 72 h): 0.196 | viability ([15]; at 0.000305 µM, OCI-C5x cells, with rucaparib 10 µM, 100% = cells with rucaparib alone): 113% (inactive) | viability ([15]; at 0.000305 µM, OCI-C5x cells, without rucaparib): 127% (inactive) | viability ([15]; at 0.000305 µM, OCI-P5x cells, with rucaparib 20 µM, 100% = cells with rucaparib alone): 116% (inactive) | viability ([15]; at 0.000305 µM, OCI-P5x cells, without rucaparib): 109% (inactive) | viability ([15]; at 0.00122 µM, OCI-C5x cells, with rucaparib 10 µM, 100% = cells with rucaparib alone): 118% (inactive) | viability ([15]; at 0.00122 µM, OCI-C5x cells, without rucaparib): 126% (inactive) | viability ([15]; at 0.00122 µM, OCI-P5x cells, with rucaparib 20 µM, 100% = cells with rucaparib alone): 106% (inactive) | viability ([15]; at 0.00122 µM, OCI-P5x cells, without rucaparib): 106% (inactive) | viability ([15]; at 0.00488 µM, OCI-C5x cells, with rucaparib 10 µM, 100% = cells with rucaparib alone): 124% (inactive) | viability ([15]; at 0.00488 µM, OCI-C5x cells, without rucaparib): 131% (inactive) | viability ([15]; at 0.00488 µM, OCI-P5x cells, with rucaparib 20 µM, 100% = cells with rucaparib alone): 105% (inactive) | viability ([15]; at 0.00488 µM, OCI-P5x cells, without rucaparib): 104% (inactive) | viability ([15]; at 0.0195 µM, OCI-C5x cells, with rucaparib 10 µM, 100% = cells with rucaparib alone): 115% (inactive) | viability ([15]; at 0.0195 µM, OCI-C5x cells, without rucaparib): 108% (inactive) | viability ([15]; at 0.0195 µM, OCI-P5x cells, with rucaparib 20 µM, 100% = cells with rucaparib alone): 102% (inactive) | viability ([15]; at 0.0195 µM, OCI-P5x cells, without rucaparib): 101% (inactive) | viability ([15]; at 0.0781 µM, OCI-C5x cells, with rucaparib 10 µM, 100% = cells with rucaparib alone): 115% (inactive) | viability ([15]; at 0.0781 µM, OCI-C5x cells, without rucaparib): 109% (inactive) | viability ([15]; at 0.0781 µM, OCI-P5x cells, with rucaparib 20 µM, 100% = cells with rucaparib alone): 102% (inactive) | viability ([15]; at 0.0781 µM, OCI-P5x cells, without rucaparib): 98.9% (active) | viability ([15]; at 0.313 µM, OCI-C5x cells, with rucaparib 10 µM, 100% = cells with rucaparib alone): 124% (inactive) | viability ([15]; at 0.313 µM, OCI-C5x cells, without rucaparib): 105% (inactive) | viability ([15]; at 0.313 µM, OCI-P5x cells, with rucaparib 20 µM, 100% = cells with rucaparib alone): 95.8% (active) | viability ([15]; at 0.313 µM, OCI-P5x cells, without rucaparib): 93% (active) | viability ([15]; at 1.25 µM, OCI-C5x cells, with rucaparib 10 µM, 100% = cells with rucaparib alone): 125% (inactive) | viability ([15]; at 1.25 µM, OCI-C5x cells, without rucaparib): 104% (inactive) | viability ([15]; at 1.25 µM, OCI-P5x cells, with rucaparib 20 µM, 100% = cells with rucaparib alone): 92.8% (active) | viability ([15]; at 1.25 µM, OCI-P5x cells, without rucaparib): 87.7% (active) | viability ([15]; at 5 µM, OCI-C5x cells, with rucaparib 10 µM, 100% = cells with rucaparib alone): 95.3% (active) | viability ([15]; at 5 µM, OCI-C5x cells, without rucaparib): 67.2% (active) | viability ([15]; at 5 µM, OCI-P5x cells, with rucaparib 20 µM, 100% = cells with rucaparib alone): 39% (active) | viability ([15]; at 5 µM, OCI-P5x cells, without rucaparib): 60.3% (active) | z-score [16]: 0.96 (inactive)

COC(=O)C(N)CS (configuration not stated)
inhibition [1]: -5.77% | parasite load remaining [2]: 102% (inactive) | viability [2]: 69.9% | red/green cell ratio (normalised) [3]: 0.97 (inactive) | normalised cell number [3, 17]: 1.14 | normalised cell number [3, 18]: 1.11
